# Results filed as inconclusive are left out. The source made the active and inactive calls. Cut-off read from the data, not from the text of the source, unless noted: active = inhibition above about 80%; inactive = the rest.
# What was measured:
# [1] = viability loss in pontine glioma line – cell-based, SU-DIPG-XVII, MIPE5.0, CellTiter-Glo, qHTS, dose response (AID 1347060; cut-off not given, nearly all actives have AC50 up to about 26 µM;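 for AC50: cells exposed to compound for 48 hours before viability readout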); conditions: CellTiter-Glo ATP luminescence
# [2] = viability loss in pontine glioma line – cell-based, SU-DIPG-XIII, MIPE5.0, CellTiter-Glo, qHTS, dose response (AID 1347064; cut-off not given, nearly all actives have AC50 up to about 23 µM;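 for AC50: cells exposed to compound for 48 hours before the viability read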); conditions: CellTiter-Glo ATP luminescence
# [3] = viability loss in pontine glioma line – cell-based, SU-DIPG-XXV, MIPE5.0, CellTiter-Glo, qHTS, dose response (AID 1347065; cut-off not given, nearly all actives have AC50 up to about 26 µM;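 note: cells exposed to compound for 48 hours before ATP readout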); conditions: CellTiter-Glo ATP luminescence
# [4] = JHH-DIPG-1 glioma cell viability, MIPE5.0 library, CellTiter-Glo luminescence, qHTS (AID 1347067; cut-off not given, nearly all actives have AC50 up to about 26 µM;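 note: cells exposed to compound for 48 hours before readout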); conditions: JHH-DIPG-1 glioma viability, CellTiter-Glo ATP luminescence
# [5] = growth inhibition of DIPG cells – cell-based, MIPE5.0 library, qHTS (AID 1347068; cut-off not given, nearly all actives have IC50 up to about 30 µM;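 for IC50: cells exposed to compound for 48 hours before viability readout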); conditions: SU-DIPG-XXV viability
# [6] = viability loss with induced miR-34 in A549 – imaging, A549 dox-inducible miR-34, nuclei and caspase counts, primary screen (AID 1347080;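 active = compounds whose cell count with miR-34 switched on is under 0.7 times the count with it off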); conditions: A549 miR-34 inducible, Hoechst nuclei count, 48 h
# [7] = MELAS cybrid and Rieske KO viability enhancers – cell-based, MELAS cybrids, Rieske KO mouse fibroblasts, CellTiter-Glo, primary screen (AID 1508586;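 active = mean z-score across replicates of 1.96 or higher in either the MELAS or the Rieske mutant cell line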;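 note: z relative to plate mean and SD of compound and empty wells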); conditions: low glucose
# [8] = growth inhibition, single agent or in combination, cell-based, chromothripsis tumors, cisplatin or BGB combos (AID 1671449); conditions: LFS_MB_P medulloblastoma cells;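 note: cells exposed for 96 hours; 0% = vehicle DMSO and 100% = killing by high DMSO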
# [9] = growth inhibition, single agent and combos, cell-based, chromothripsis tumors, cisplatin or BGB combos (AID 1671450); conditions: HDN33 neuroblastoma cells, stronger effect = higher value;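 note: cells exposed to compound for four days; 0% = vehicle DMSO and 100% = cell killing by high DMSO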
# [10] = growth inhibition, single agents and combos, ICB984, cell-based, cisplatin or BGB combos, synergistic combos for chromothripsis tumors (AID 1671451; call rule not given here;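 note: cells exposed for 96 hours before readout; 0% = vehicle DMSO and 100% = killing by high DMSO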); conditions: ICB984 medulloblastoma cells, drug combinations, stronger effect = higher value
# [11] = growth inhibition, single agents and combos, LFS_MB_1R, cell-based, cisplatin or BGB combos, synergistic combos for chromothripsis tumors (AID 1671452); conditions: LFS_MB_1R medulloblastoma cells, stronger effect = higher value;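 note: cells exposed for 96 hours before readout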
# [12] = growth inhibition, single agents and combos, HTB85, cell-based, BGB or cisplatin IC20 combos, synergistic combos for chromothripsis tumors (AID 1671453); conditions: HTB85 osteosarcoma cells, drug combinations, stronger effect = higher value;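 note: cells exposed for 96 hours before readout; 0% = vehicle DMSO and 100% = high DMSO killing control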
# [13] = growth inhibition, single agents and combos, CRL2098, cell-based, BGB or cisplatin IC20 combos, synergistic combos for chromothripsis tumors (AID 1671454); conditions: CRL2098 osteosarcoma cells, drug combinations, stronger effect = higher value;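 note: cells exposed for 96 h before readout; 0% = vehicle DMSO and 100% = killing by high DMSO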
# [14] = growth inhibition, single agents and combos, HD-MB03, cell-based, BGB or cisplatin IC20 combos, synergistic combos for chromothripsis tumors (AID 1671455; in the data active = inhibition above about 83%;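 note: 0% = vehicle DMSO and 100% = high DMSO as cytotoxic control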); conditions: HD-MB03 medulloblastoma cells, stronger effect = higher value
# [15] = growth inhibition, single agents and combos, UWB1.289, cell-based, BGB or cisplatin combos, synergistic combos for chromothripsis tumors (AID 1671456); conditions: UWB1.289 ovarian carcinoma cells, stronger effect = higher value;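 note: cells exposed to compound for four days; 0% = vehicle DMSO and 100% = killing by high DMSO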
# [16] = growth inhibition, MDA-MB-436, cell-based, BGB or cisplatin combos, synergistic combos for chromothripsis tumors (AID 1671458; call rule not given here;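 note: cells exposed for 96 hours; 0% = vehicle DMSO and 100% = killing by high DMSO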); conditions: MDA-MB-436 breast carcinoma growth inhibition, drug combinations, stronger effect = higher value
# [17] = BT084 cell growth, single and combined drugs, ICGC_MB145, cisplatin and BGB IC40 combos (AID 1671461); conditions: BT084 medulloblastoma cells, drug combinations, stronger effect = higher value;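 note: cells exposed to drugs for 96 hours; 0% = vehicle DMSO and 100% = high DMSO full killing control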
# [18] = RCMB18 cell growth, single agent and combined, cisplatin and BGB IC40 combos (AID 1671462); conditions: RCMB18 medulloblastoma cells, stronger effect = higher value;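 note: cells exposed to compound for four days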
# [19] = CRL1545 cell growth, single agent and combined, cisplatin and BGB IC20 combos (AID 1671464); conditions: CRL1545 osteosarcoma cells, stronger effect = higher value;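 note: cells exposed to compound for 96 hours before readout; 0% = vehicle DMSO and 100% = high DMSO killing control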
# [20] = measured here: combination with BGB IC40, at 0.05 µM
# [21] = measured here: with BGB IC20 combination, at 0.5 µM
# [22] = measured here: with cisplatin IC20 combination, at 0.5 µM
# [23] = measured here: combination with cisplatin, at 0.5 µM
smiles,measurement,setting,value
COc1cccc(-c2cc(F)ccc2C2Cc3nc(N)nc(C)c3C(=O)N2)n1 (stereo not given),AC50,[1],29.5 nM (active)
same,AC50,[2],41.7 nM (active)
same,AC50,[3],29.5 nM (active)
same,AC50,[4],37.2 nM (active)
same,IC50,[5],74.2 nM (active)
same,fold change,"[6]; stronger effect = lower value, cell number ratio, induced over uninduced",0.968 (inactive)
same,fold change,[6]; measured here: relative caspase fold change +Dox/-Dox,0.335
same,cell count,"[6]; measured here: total cells with miR-34 induction, stronger effect = lower value",2200
same,cell count,[6]; measured here: total cells without miR-34 induction,2270
same,z-score,"[7]; MELAS cybrid survival, CellTiter-Glo 48 h, stronger effect = higher value",2.51 (active)
same,z-score,"[7]; Rieske KO mouse fibroblast survival, CellTiter-Glo 72 h",-1.33
N=C1CCCN1Cc1[nH]c(=O)[nH]c(=O)c1Cl,outcome,[1],inactive
same,outcome,[2],inactive
same,outcome,[3],inactive
same,outcome,[4],inactive
same,outcome,[5],inactive
same,inhibition,"[8]; at 0.5 µM, stronger effect = higher value",-20% (inactive)
same,inhibition,"[8]; measured here: combination with BGB IC20, at 0.005 µM",7.99%
same,inhibition,"[8]; measured here: combination with BGB IC40, at 0.005 µM",-21.4%
same,inhibition,[8]; [20],-6.35%
same,inhibition,"[8]; measured here: combination with cisplatin, at 0.5 µM, stronger effect = higher value",-51.5%
same,inhibition,"[8]; measured here: combination with cisplatin, at 5 µM, stronger effect = higher value",0.237%
same,inhibition,"[9]; BGB combo, at 5 µM",-2.48%
same,inhibition,[9]; at 0.5 µM,2.44% (inactive)
same,inhibition,"[9]; cisplatin combo, at 5 µM",22.1%
same,inhibition,[9]; [21],3.45%
same,inhibition,[9]; [22],3.39%
same,inhibition,"[9]; single agent, at 5 µM",-10.2%
same,inhibition,"[10]; BGB IC20 combo, at 0.005 µM",12.8%
same,inhibition,"[10]; BGB IC40 combo, at 0.005 µM",-11.6%
same,inhibition,"[10]; BGB IC40 combo, at 0.05 µM",-8.96%
same,inhibition,[10]; at 0.5 µM,-1.56% (inactive)
same,inhibition,"[10]; cisplatin combo, at 0.05 µM",-12%
same,inhibition,"[10]; cisplatin combo, at 0.5 µM",11.2%
same,inhibition,"[10]; cisplatin combo, at 5 µM",-26.7%
same,inhibition,"[10]; measured here: 5 uM single agent, at 5 µM",-22.7%
same,inhibition,[11]; at 0.5 µM,-12.8% (inactive)
same,inhibition,[11]; [20],8.6%
same,inhibition,[11]; [23],-12.6%
same,inhibition,"[11]; measured here: combination with cisplatin, at 5 µM",-5.77%
same,inhibition,[12]; at 0.5 µM,8.24% (inactive)
same,inhibition,"[12]; measured here: with BGB IC20, at 0.5 µM",11.6%
same,inhibition,"[12]; measured here: with BGB IC20, at 5 µM",59.6%
same,inhibition,"[12]; measured here: with cisplatin IC20, at 0.5 µM",-6.26%
same,inhibition,"[12]; measured here: with cisplatin IC20, at 5 µM",-29%
same,inhibition,"[12]; single agent, at 5 µM",-1.22%
same,inhibition,[13]; at 0.5 µM,2.27% (inactive)
same,inhibition,"[13]; measured here: combination with BGB at IC20, at 0.5 µM",3.71%
same,inhibition,"[13]; measured here: combination with cisplatin at IC20, at 0.5 µM",0.594%
same,inhibition,[14]; at 0.5 µM,-9.24% (inactive)
same,inhibition,"[14]; measured here: combo with BGB at IC20, at 0.5 µM",-10.8%
same,inhibition,"[14]; measured here: combo with cisplatin at IC20, at 0.5 µM",-6.6%
same,inhibition,[15]; at 0.5 µM,19.4% (inactive)
same,inhibition,"[15]; measured here: inhibition with BGB combination, at 0.05 µM",-16.6%
same,inhibition,"[15]; measured here: inhibition with cisplatin combination, at 0.05 µM",-2.8%
same,inhibition,[16]; at 0.5 µM,-5.08% (inactive)
same,inhibition,"[16]; measured here: BGB combination, at 0.5 µM",3%
same,inhibition,"[16]; measured here: BGB combination, at 5 µM",-6.4%
same,inhibition,"[16]; measured here: cisplatin combination, at 0.5 µM",-14.7%
same,inhibition,"[16]; measured here: cisplatin combination, at 5 µM",-27%
same,inhibition,[17]; at 0.5 µM,-23.1% (inactive)
same,inhibition,"[17]; cisplatin combination, at 0.5 µM",-17.8%
same,inhibition,"[17]; cisplatin combination, at 5 µM",-5.35%
same,inhibition,"[17]; measured here: BGB IC40 combination 0.05 uM, at 0.05 µM",-15.9%
same,inhibition,"[17]; single agent, at 5 µM",-9.51%
same,inhibition,[18]; at 0.5 µM,3.14% (inactive)
same,inhibition,"[18]; cisplatin combo, at 5 µM",-11.8%
same,inhibition,"[18]; measured here: BGB IC40 combination, at 0.05 µM",22%
same,inhibition,[18]; [23],1.1%
same,inhibition,"[18]; single agent, at 5 µM",-5.54%
same,inhibition,[19]; at 0.5 µM,26.4% (inactive)
same,inhibition,[19]; [21],22.4%
same,inhibition,[19]; [22],26.7%
same,inhibition,"[19]; single agent, at 0.05 µM",12.9%
same,inhibition,"[19]; single agent, at 5 µM",25.1%

# Source: PubChem BioAssay
